Calls of active or inactive are those of the source.
Key:
[1] = binders of probe aFSTL3 on microarray, primary screen, stem cell growth factor project, biochemical, small-molecule microarray, fluorescence 635/667 (AID 1064); details: higher = more signal;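 further: measures binding of the biotinylated anti-FSTL3 antibody to printed compounds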
[2] = binders from COS7 lysate, DM2A8 probe, primary screen, torsin A project, cell lysate, small-molecule microarray, fluorescence 635/667 (AID 1065); details: higher = more signal, COS7 lysate expressing mutant human TOR1A
[3] = binders of probe aFGF2 on microarray, primary screen, stem cell growth factor project, biochemical, small-molecule microarray, fluorescence 635/667 (AID 1067); details: higher = more signal;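 further: measures binding of biotinylated aFGF2 protein to printed compounds on slides; z-score merges feature fluorescence and signal-to-noise across triplicate slides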
[4] = binders of probe aFGF10 on microarray, primary screen, stem cell growth factor project, biochemical, small-molecule microarray, fluorescence 635/667 (AID 1071); details: higher = more signal;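 further: score merges 667 nm spot intensity and signal to noise from triplicate slides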
[5] = molecular target: Neurogenic locus notch homolog protein 2 (Homo sapiens) (UniProt Q04721); assay: Notch2 binders on small-molecule microarrays, primary screen, biochemical, small-molecule microarray, 635 nm fluorescence, stem cell growth factors (AID 1073); details: Notch2 binding, higher = more signal
Sequence of Neurogenic locus notch homolog protein 2 (Homo sapiens) (Q04721 whole entry, looked up, canonical isoform): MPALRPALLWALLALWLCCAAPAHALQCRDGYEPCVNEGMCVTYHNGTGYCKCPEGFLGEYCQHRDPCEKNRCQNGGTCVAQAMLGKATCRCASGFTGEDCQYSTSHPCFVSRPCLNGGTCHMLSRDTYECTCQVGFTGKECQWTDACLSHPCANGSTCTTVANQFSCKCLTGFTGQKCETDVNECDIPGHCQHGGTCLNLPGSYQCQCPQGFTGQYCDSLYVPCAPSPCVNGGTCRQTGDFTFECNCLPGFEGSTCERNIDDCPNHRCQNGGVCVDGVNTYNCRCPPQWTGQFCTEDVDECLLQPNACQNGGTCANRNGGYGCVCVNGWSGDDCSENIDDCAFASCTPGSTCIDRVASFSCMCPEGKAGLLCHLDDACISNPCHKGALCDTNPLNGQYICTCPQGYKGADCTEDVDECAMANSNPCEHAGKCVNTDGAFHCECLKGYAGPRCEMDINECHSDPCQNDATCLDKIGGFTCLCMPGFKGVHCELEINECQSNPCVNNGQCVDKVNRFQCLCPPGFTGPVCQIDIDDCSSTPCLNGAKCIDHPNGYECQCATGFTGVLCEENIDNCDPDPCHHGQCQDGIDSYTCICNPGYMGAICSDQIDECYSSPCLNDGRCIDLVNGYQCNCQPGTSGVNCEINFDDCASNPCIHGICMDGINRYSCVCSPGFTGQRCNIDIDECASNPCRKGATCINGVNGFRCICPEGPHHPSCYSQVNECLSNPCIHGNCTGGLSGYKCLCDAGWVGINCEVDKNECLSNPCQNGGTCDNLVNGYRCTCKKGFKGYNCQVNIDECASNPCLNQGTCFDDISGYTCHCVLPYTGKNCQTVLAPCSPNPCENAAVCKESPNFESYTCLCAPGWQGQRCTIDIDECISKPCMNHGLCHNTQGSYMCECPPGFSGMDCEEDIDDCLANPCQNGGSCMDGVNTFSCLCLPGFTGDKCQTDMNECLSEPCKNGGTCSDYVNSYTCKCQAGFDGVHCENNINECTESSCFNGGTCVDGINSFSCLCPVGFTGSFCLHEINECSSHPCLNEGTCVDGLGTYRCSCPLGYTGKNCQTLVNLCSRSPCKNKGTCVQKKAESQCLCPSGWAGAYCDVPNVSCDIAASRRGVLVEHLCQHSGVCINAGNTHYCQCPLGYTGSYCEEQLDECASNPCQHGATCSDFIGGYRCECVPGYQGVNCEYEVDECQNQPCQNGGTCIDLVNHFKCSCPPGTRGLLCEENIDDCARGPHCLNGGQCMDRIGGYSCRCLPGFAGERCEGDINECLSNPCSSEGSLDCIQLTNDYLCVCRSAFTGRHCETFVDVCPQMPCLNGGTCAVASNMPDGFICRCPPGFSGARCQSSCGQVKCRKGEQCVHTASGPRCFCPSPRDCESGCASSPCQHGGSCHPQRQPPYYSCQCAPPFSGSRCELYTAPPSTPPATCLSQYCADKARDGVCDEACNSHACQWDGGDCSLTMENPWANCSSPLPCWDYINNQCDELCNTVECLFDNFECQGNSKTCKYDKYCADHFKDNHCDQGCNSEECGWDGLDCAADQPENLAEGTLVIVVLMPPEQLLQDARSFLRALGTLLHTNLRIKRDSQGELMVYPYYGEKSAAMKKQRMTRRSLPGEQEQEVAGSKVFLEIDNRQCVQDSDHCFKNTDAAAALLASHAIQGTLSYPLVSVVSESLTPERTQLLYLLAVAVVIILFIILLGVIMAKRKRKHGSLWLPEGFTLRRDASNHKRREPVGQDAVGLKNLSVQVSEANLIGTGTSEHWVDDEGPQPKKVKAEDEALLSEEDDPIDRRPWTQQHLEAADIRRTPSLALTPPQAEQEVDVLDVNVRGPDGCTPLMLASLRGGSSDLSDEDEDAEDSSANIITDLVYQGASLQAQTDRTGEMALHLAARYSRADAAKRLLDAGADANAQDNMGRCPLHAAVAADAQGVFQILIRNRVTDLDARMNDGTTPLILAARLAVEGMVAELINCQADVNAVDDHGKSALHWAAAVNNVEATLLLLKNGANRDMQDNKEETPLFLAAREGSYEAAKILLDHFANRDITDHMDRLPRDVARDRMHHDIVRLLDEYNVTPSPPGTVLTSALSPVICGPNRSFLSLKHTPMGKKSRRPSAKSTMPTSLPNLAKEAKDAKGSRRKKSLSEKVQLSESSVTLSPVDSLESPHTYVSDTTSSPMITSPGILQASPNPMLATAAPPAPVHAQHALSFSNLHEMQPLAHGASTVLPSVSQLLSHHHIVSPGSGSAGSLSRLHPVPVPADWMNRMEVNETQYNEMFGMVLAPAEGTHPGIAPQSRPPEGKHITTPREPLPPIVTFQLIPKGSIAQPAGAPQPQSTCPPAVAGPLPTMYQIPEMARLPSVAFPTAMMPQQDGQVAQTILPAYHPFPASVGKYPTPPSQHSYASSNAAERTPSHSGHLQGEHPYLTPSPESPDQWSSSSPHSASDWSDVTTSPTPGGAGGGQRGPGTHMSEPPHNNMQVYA

[6] = molecular target: Pro-neuregulin-1, membrane-bound isoform (Homo sapiens) (UniProt Q02297); assay: NRG1 binders on small-molecule microarrays, primary screen, psychiatric disease protein project, biochemical, small-molecule microarray, fluorescence 635/667 (AID 1075); details: NRG1 binding, 635 nm fluorescence, higher = more signal;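 further: score combines 667 nm spot fluorescence with signal to noise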
Sequence of Pro-neuregulin-1, membrane-bound isoform (Homo sapiens) (Q02297 whole entry, looked up, the tested form may be a part, canonical isoform): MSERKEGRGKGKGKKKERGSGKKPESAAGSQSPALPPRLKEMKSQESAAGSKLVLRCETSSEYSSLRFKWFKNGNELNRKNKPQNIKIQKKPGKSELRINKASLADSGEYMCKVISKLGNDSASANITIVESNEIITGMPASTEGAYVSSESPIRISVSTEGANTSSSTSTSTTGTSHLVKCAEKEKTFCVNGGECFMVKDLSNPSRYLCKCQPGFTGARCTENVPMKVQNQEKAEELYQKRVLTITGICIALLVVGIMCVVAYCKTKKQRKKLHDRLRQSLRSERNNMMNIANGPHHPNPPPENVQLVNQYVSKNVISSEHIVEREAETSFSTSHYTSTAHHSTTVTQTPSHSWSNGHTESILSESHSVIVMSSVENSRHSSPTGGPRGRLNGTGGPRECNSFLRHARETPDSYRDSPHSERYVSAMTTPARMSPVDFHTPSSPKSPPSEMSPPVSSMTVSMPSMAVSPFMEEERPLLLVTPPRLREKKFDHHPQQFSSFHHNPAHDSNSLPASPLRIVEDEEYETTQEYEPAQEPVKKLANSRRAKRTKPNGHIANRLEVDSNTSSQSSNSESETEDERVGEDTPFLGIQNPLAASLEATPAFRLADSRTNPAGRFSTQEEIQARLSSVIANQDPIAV

[7] = test system: Neuregulin-1 EGF-like domain; assay: binders of neuregulin-1 EGF-like domain, primary screen, biochemical, small-molecule microarray, 635 nm fluorescence (AID 1081); details: small-molecule microarray binding, higher = more signal;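 further: binding of the protein to compounds printed on small-molecule microarray slides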
[8] = FRG1 promoter luciferase signal modulators, primary screen, FRG1 inhibition for FSHD, cell-based, C2C12 myotubes, firefly/Renilla luciferase, luminescence (AID 1084); details: higher = more signal, called active from +8 up or from −8 down
[9] = binders of probe aFST on microarray, primary screen, stem cell growth factor project, biochemical, small-molecule microarray, fluorescence 635/667 (AID 1086); details: higher = more signal;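 further: score merges 667 nm fluorescence with signal-to-noise of each printed compound spot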
[10] = binders of probe aHhip on microarray, primary screen, stem cell growth factor project, biochemical, small-molecule microarray, fluorescence 635/667 (AID 1087); details: higher = more signal;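 further: score merges spot fluorescence at 667nm with spot signal to noise ratio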

SMILES | composite z-score [1] | composite z-score [2] | composite z-score [3] | composite z-score [4] | composite z-score [5] | composite z-score [6] | composite z-score [7] | z-score [8] | composite z-score [9] | composite z-score [10]
O=C1C[C@@](C(=O)NCCN2CCOCC2)(c2ccc([N+](=O)[O-])cc2)[C@@H](c2ccc(CO)cc2)N1CC12CC3CC(CC(C3)C1)C2 | -0.243 | 0.667 | -0.0692 | 0.573 | 1.51 | 1.58 | 1.39 | -2.76 (inactive) | 0.669 | 0.155
C=CCC(OC(C)=O)[C@@H]1[C@@H](N(Cc2ccc(-c3ccccc3)cc2)C(=O)c2ccc(-c3ccccc3)cc2)c2cc(OCCCO)ccc2N1C(=O)Cc1ccc2ccccc2c1 (stereo not given in full) | -0.519 | 0.574 | -0.117 | 0.0381 | 0.186 | 0.0278 | -0.6 | 0.187 (inactive) | 0.2 | -0.0631
C=C(COC)C(=O)CC[C@@H](OC(C)=O)c1ccc(CO)o1 | -0.263 | 0.0091 | -0.147 | 0.764 | -0.102 | -0.0949 | 0.611 | 0.632 (inactive) | 0.316 | 0.142
CC(C)NC(=O)[C@@]1(C)c2ccccc2C(=O)N(Cc2cc(C(F)(F)F)cc(C(F)(F)F)c2)[C@H]1c1ccc(CO)cc1 | 0.43 | -1.42 | -0.128 | -0.477 | -0.753 | 0.353 | 1.27 | -1.38 (inactive) | -0.213 | -0.374
NC(=O)NCC#Cc1ccc2c(c1)[C@]1(C(=O)N2)[C@H](c2ccc(O)cc2)N2[C@H](c3ccccc3)[C@H](c3ccccc3)OC(=O)[C@H]2[C@@H]1C(=O)O | 0.741 | -0.935 | -0.176 | -0.225 | -0.897 | 1.08 | -0.224 | 0.473 (inactive) | -0.0113 | -0.457
COCCOC(=O)N1C(=O)[C@@]2(c3cc(C#Cc4ccc(OC)cc4)ccc31)[C@H](c1ccc(O)cc1)N1[C@H](c3ccccc3)[C@H](c3ccccc3)OC(=O)[C@H]1[C@@H]2C(=O)N1CCc2cc(OC)c(OC)cc2C1 | 0.0419 | 0.87 | 0.0415 | 0.475 | 0.971 | 0.71 | 0.898 | -0.0112 (inactive) | 0.611 | 0.0873
CC(C)C(O)C1C=CC2C(=O)N(c3ccccc3)C(=O)C2N1Nc1ccc([N+](=O)[O-])cc1 (stereo not given) | 0.549 | -0.0664 | 0.0485 | 0.569 | 0.951 | 1.34 | 0.8 | 1.07 (inactive) | 0.886 | -0.214
COC(=O)[C@@]1(CCC(=O)OC(C)(C)C)N=C(c2ccc(OCCCO)cc2)O[C@H]1c1ccccc1N=[N+]=[N-] | 0.165 | -0.15 | -0.0354 | -0.312 | -0.0015 | 1.26 | 1.06 | 3.09 (inactive) | -0.161 | 0.119
COCCOC(=O)N1C(=O)[C@@]2(c3cc(C#CC4(O)CCCCCC4)ccc31)[C@H](c1ccc(OCCO)cc1)N1[C@H](c3ccccc3)[C@H](c3ccccc3)OC(=O)[C@H]1[C@@H]2C(=O)N1CCN(c2ncccn2)CC1 | -0.407 | 0.485 | -0.0242 | 0.612 | 1.03 | 1.09 | 0.966 | -0.254 (inactive) | 0.557 | -0.0645
CCCCCCc1nc(-c2ccc(OC)nc2)cc2c1[Si](C(C)C)(C(C)C)O[C@H]2c1ccccc1 | -0.16 | -0.0924 | 0.0131 | 0.0809 | 0.144 | -0.384 | -0.821 | -0.566 (inactive) | -0.546 | -0.146
COC(=O)c1c(CC[C@@H](CO)NC(=O)NCCn2cc(C3(O)CCCC3)nn2)oc(C(C)=O)c1C(=O)OC | -0.465 | 0.24 | 0.127 | 0.173 | -0.119 | 0.718 | 0.685 | -0.598 (inactive) | -0.204 | -0.184
C=CCOC(=O)[C@H]1[C@@H]2C(=O)O[C@@H](c3ccccc3)[C@@H](c3ccccc3)N2[C@@H](c2ccc(OCCOC(=O)[C@H]3C[C@H]4C(=O)N[C@@H](CCCCN(C)C)C(=O)N4[C@H]3c3ccc(O)cc3)cc2)[C@]12C(=O)Nc1ccc(I)cc12 | -0.38 | 1.01 | 0.0266 | 0.948 | 1.33 | 1.77 | 1.3 | 1.49 (inactive) | 0.0907 | -0.274
CC[C@@H]1C=C(C(=O)O)[C@H](c2ccc(Br)cc2)N1S(=O)(=O)c1ccc(C)cc1 | 0.191 | 0.0963 | 0.0746 | 0.638 | 1.26 | 1.93 | 0.503 | -1.18 (inactive) | 0.614 | 0.141
CC(C)[Si]1(C(C)C)O[C@@H](c2ccccc2)c2cc(-c3ccc(-c4ccc(Cl)c(Cl)c4)o3)nc(-c3ccccc3)c21 | -0.104 | 0.291 | -0.0953 | -0.0933 | -0.0802 | 0.398 | -0.39 | 0.97 (inactive) | 0.0481 | -0.0645
CN(C)C(=O)[C@]1(Cc2ccccc2N=[N+]=[N-])N=C(c2ccc(OCCCO)cc2)O[C@@H]1c1ccccc1N=[N+]=[N-] | 0.0009 | 0.827 | 0.0155 | 0.183 | 1.47 | 1.01 | 1.26 | -1.74 (inactive) | 1.15 | 0.0373
C[C@H]1NC(=O)[C@@]23C(=O)N[C@@H](Cc4ccccc4)C2[C@H](C)[C@@]2(C)O[C@H]2C3/C=C/C/C=C\CNC(=O)[C@@H]2CCCN2C1=O (stereo not given in full) | -0.468 | -0.454 | 0.0653 | 0.479 | 0.521 | 0.425 | 0.909 | 0.182 (inactive) | 0.145 | -0.132
CCOC(=O)C[C@H]1[C@H](OC(=O)c2ccccc2-c2ccccc2)[C@@H](NC(=O)CC(C)C)c2cc(OCCCO)ccc2N1C(=O)Cc1ccc(OC)cc1 | -0.259 | 0.43 | -0.104 | 0.225 | 0.135 | 0.173 | -0.155 | 0.506 (inactive) | 0.327 | -0.199
OCCCC1=CC(c2cccs2)N(Cc2cc3c(cc2Br)OCO3)CC1 (stereo not given) | 0.235 | 0.457 | -0.124 | -0.0316 | -0.242 | 0.775 | 1.04 | -1.86 (inactive) | -0.0026 | -0.206
CC1CC/C=C\[C@H]2OC34C=CCN(C(C)(C)C)C(=O)[C@H]3N(CCO)C(=O)[C@@H]4C2C(=O)O1 (stereo not given in full) | -0.133 | 0.0564 | -0.217 | -0.749 | -1.56 | -1.02 | 0.784 | 0.0503 (inactive) | -0.529 | -0.0645
O=C(CS)NCCCCCCNC(=O)[C@@H]1C[C@@H]2C(=O)NCC(=O)N2[C@@H]1c1cccc(OCCO)c1 | 0.35 | 0.024 | -0.0768 | -0.294 | -0.599 | 0.668 | 1.46 | 0.688 (inactive) | -0.528 | -0.274
CO[C@H]1O[C@H](CO)[C@@H](OC(=O)Nc2ccc(Oc3ccccc3)cc2)[C@H](OC(=O)Nc2ccc3c(c2)OCO3)[C@H]1OC(=O)Nc1ccc2c(c1)OCO2 | 0.522 | 1.24 | 0.178 | 1.21 | 1.5 | 1.69 | 1.15 | 5.22 (inactive) | 0.968 | 0.241
COC(=O)[C@@]1(Cc2ccc(OC)cc2)[C@H]2c3cc(C(=O)N(C)C)n(Cc4ccccn4)c3C[C@H]2CN1C(=O)c1ccccc1 | 1.19 | 2.08 | 0.0395 | -0.175 | 1.4 | 2.35 | 0.89 | 0.0734 (inactive) | 0.852 | 0.408
CC#CC(=O)Oc1ccccc1C=CC(=O)OCC | -0.156 | -0.0011 | -0.0268 | 0.238 | 0.53 | 0.133 | 0.448 | 0.809 (inactive) | 0.163 | -0.125
CC1(C)C2C=C(C(O)C3C=CC4C(=O)NC(=O)C4N3Nc3ccc(Cl)cc3Cl)C[C@@H]1C2 (stereo not given in full) | 1.16 | 0.877 | 0.0474 | 0.519 | 1.59 | 1.5 | 0.867 | -0.505 (inactive) | 1.29 | -0.104
